Laboratory results from the supplement of paper PMC4100887.
± gives the standard deviation of the averaged measurements.

Key:
IMR-90 = assay: relative cell viability (ATPlite) vs untreated control (fraction); higher = less toxic; details: 1 µM; 72 h
K562 [1] = assay: as above; details: 1 µM; 72 h
K562 [2] = assay: relative cell viability (ATPlite) vs untreated control, with imatinib (fraction); higher = less toxic; details: 1 µM; 72 h; imatinib 0.125 µM

SMILES | relative cell viability (IMR-90) | relative cell viability (K562 [1]) | relative cell viability (K562 [2])
CC(C)(C)c1nc2c3cc[nH]c(=O)c3c3cc(F)ccc3c2[nH]1 [JAK Inhibitor I] | 1.01 ± 0.045 | 0.796 ± 0.072 | 0.72 ± 0.035
NC(=O)Nc1cc(-c2ccccc2)sc1C(N)=O [IKK-2 Inhibitor XI] | 0.982 ± 0.094 | 0.983 ± 0.09 | 0.802 ± 0.037
O=Nc1c(-c2c(O)[nH]c3cc(Br)ccc23)[nH]c2ccccc12 [GSK-3 Inhibitor IX] | 0.935 ± 0.077 | 0.779 ± 0.036 | 0.599 ± 0.044
Cn1sc(=O)n(Cc2ccccc2)c1=O [GSK-3b Inhibitor I] | 0.98 ± 0.13 | 0.793 ± 0.027 | 0.704 ± 0.031
Cn1c2ccccc2c2c3c(c4c5ccccc5n(CCC#N)c4c21)CNC3=O | 1.03 ± 0.093 | 0.854 ± 0.1 | 0.739 ± 0.048
Cc1nc2cc3nc(-c4cccs4)cnc3cc2n1C | 0.894 ± 0.058 | 0.343 ± 0.04 | 0.288 ± 0.015
CCCCc1c(-c2ccc(OC)cc2)[nH]c2nccnc12 [Aloisine, RP106] | 0.897 ± 0.069 | 0.929 ± 0.046 | 0.819 ± 0.05
O=C(Nc1ccc(-c2cn[nH]c2)cc1)C1COc2ccccc2O1 (centres undefined) [Rho Kinase Inhibitor V] | 1.09 ± 0.066 | 0.824 ± 0.075 | 0.687 ± 0.028
O=C1NCCc2[nH]c(-c3ccnc(-c4cnc5ccccc5c4)c3)cc21 [MK-2 Inhibitor III] | 0.884 ± 0.11 | 0.837 ± 0.085 | 0.709 ± 0.057
COc1cc(SC)ccc1C(=O)N1CCC(Cc2ccccc2)CC1 [p38 MAP Kinase Inhibitor VI, JX401] | 1.03 ± 0.094 | 0.807 ± 0.042 | 0.716 ± 0.023
COc1cc2ncc(-c3ccccc3)nc2cc1OC | 1.1 ± 0.066 | 0.888 ± 0.083 | 0.76 ± 0.045
O=c1c2ccccc2[nH]c(=S)n1CCN1CCC(=C(c2ccc(F)cc2)c2ccc(F)cc2)CC1 [Diacylglycerol Kinase Inhibitor II] | 0.995 ± 0.097 | 0.867 ± 0.094 | 0.768 ± 0.07
O=C(Nc1cc(Cl)cc2c1[nH]c1cnccc12)c1cccnc1 [IKK Inhibitor X] | 0.946 ± 0.061 | 0.896 ± 0.069 | 0.804 ± 0.023
N#Cc1cc([N+](=O)[O-])c2sc(C(N)=O)[n+]([O-])c2c1 [Polo-like Kinase Inhibitor II, BTO-1] | 1.01 ± 0.12 | 0.88 ± 0.081 | 0.709 ± 0.056
O=C(Nc1ccncc1)Nc1c(Cl)cc(Cl)cc1Cl [Rho Kinase Inhibitor II] | 1.08 ± 0.11 | 0.856 ± 0.056 | 0.743 ± 0.03
CCN(CC)CCCCN1c2ccccc2Oc2ccc(Cl)cc21 [Akt Inhibitor X] | 0.889 ± 0.093 | 0.848 ± 0.089 | 0.77 ± 0.061
COc1cc2ncnc(N3CCN(C(=O)Nc4ccc(Oc5ccccc5)cc4)CC3)c2cc1OC [PDGF Receptor Tyrosine Kinase Inhibitor III] | 1.01 ± 0.086 | 0.736 ± 0.03 | 0.649 ± 0.029

SMILES | relative cell viability (IMR-90) | relative cell viability (K562 [1]) | relative cell viability (K562 [2])
COc1cc2ncnc(Nc3ccc(O)c(Br)c3)c2cc1OC [JAK3 Inhibitor II] | 1.01 ± 0.09 | 0.815 ± 0.037 | 0.717 ± 0.032
Cc1ccc(S(=O)(=O)/C=C/C#N)cc1 | 1.01 ± 0.032 | 0.721 ± 0.15 | 0.697 ± 0.14
O=C(Nc1cc(C(F)(F)F)cc(C(F)(F)F)c1)c1cc(Cl)ccc1O [IKK-2 Inhibitor V] | 0.878 ± 0.28 | 0.505 ± 0.03 | 0.477 ± 0.011
O=C1C(Cl)=C(N2C(=O)CCC2=O)C(=O)c2ccccc21 [MEK Inhibitor II] | 1.01 ± 0.11 | 0.802 ± 0.089 | 0.653 ± 0.071
c1ccc2c(-c3ccncc3)c[nH]c2c1 [Rho Kinase Inhibitor III, Rockout] | 0.814 ± 0.19 | 0.833 ± 0.097 | 0.683 ± 0.029
Cn1nc2c3c(cccc31)C(=O)c1ccccc1-2 [JNK Inhibitor, Negative Control] | 1.02 ± 0.11 | 0.869 ± 0.083 | 0.733 ± 0.038
O=C(O)C=Cc1cc(Br)c(Br)c(Br)c1Br [Casein Kinase II Inhibitor III, TBCA] | 0.889 ± 0.14 | 0.988 ± 0.082 | 0.836 ± 0.044
c1ccc(-c2cnc(Nc3ccc(OCCN4CCCC4)cc3)s2)cc1 [Flt-3 Inhibitor III] | 0.924 ± 0.052 | 0.916 ± 0.065 | 0.797 ± 0.031
Cn1cc(C2=C(c3cn(CCCSC(=N)N)c4ccccc34)C(=O)NC2=O)c2ccccc21 | 0.967 ± 0.2 | 0.834 ± 0.1 | 0.733 ± 0.062
CN1C(=O)C(c2c[nH]c3ccccc23)=C(c2c[nH]c3ccccc23)C1=O [Bisindolylmaleimide V] | 0.936 ± 0.091 | 0.88 ± 0.053 | 0.77 ± 0.0092
O=C1NC(=O)C(c2cn(CCCO)c3ncccc23)=C1c1cnccn1 [GSK-3b Inhibitor XI] | 1.02 ± 0.054 | 0.915 ± 0.075 | 0.757 ± 0.046
Cc1nc(-c2ccccc2)c(-c2ccncc2)o1 | 1.02 ± 0.093 | 0.835 ± 0.077 | 0.649 ± 0.16
O=C1c2ccccc2-c2nc3nnnn3nc21 [PDK1/Akt/Flt Dual Pathway Inhibitor] | 0.856 ± 0.069 | 0.028 ± 0.0014 | 0.0249 ± 0.0025
CN[C@@H]1C[C@H]2O[C@@](C)([C@@H]1OC)n1c3ccccc3c3c4c(c5c6ccccc6n2c5c31)C(=O)N[C@H]4O | 0.101 ± 0.021 | 0.18 ± 0.048 | 0.14 ± 0.026
CC[n+]1c(/C=C/N(C)c2ccccc2)n(-c2ccccc2)c2ccc(-c3nc4ccccc4s3)cc21 [Akt Inhibitor IV] | 0.924 ± 0.1 | 0.169 ± 0.082 | 0.0639 ± 0.02
O=C1Nc2ccc(Br)cc2/C1=C/c1cc2c([nH]1)CCCC2 [VEGF Receptor 2 Kinase Inhibitor II] | 0.979 ± 0.059 | 0.864 ± 0.081 | 0.782 ± 0.054
